# Results taken from the supplement of paper PMC10338343.
# ± gives the standard deviation.
# System: EfPiwi piRISC loaded with L1MC piRNA (26 nt)
# Test: pre-steady-state target cleavage rate (min^-1); auxiliary factor: 500 nM Ephydatia muelleri Gtsf1; guide: L1MC piRNA 5'p-UAACUAAAUACUAUGCAAGCUGUAGG; MIWI and MILI are mouse PIWI proteins and EfPiwi is from a freshwater sponge; tags in brackets are library labels; higher = faster piRNA-guided slicing of the target
# Method in brief: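 The pre-steady-state cleavage rate came from a burst-and-steady-state fit to pooled data from three Cleave-'n-Seq trials, in which uncleaved targets were sequenced and normalised to depth and to weakly complementary targets. Each reaction held 0.1 nM transcribed, DNA-blocked target RNA library and 1 nM active affinity-purified piRISC carrying one synthetic guide, with or without 500 nM GTSF1 partner protein, in HEPES–potassium acetate buffer at 33 °C for 0–8 or 0–960 min. k3 was capped at 0.0001 min^-1.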
row,Sequence,pre-steady-state target cleavage rate
1,UCCUGGUACAGCUUGCAUAGUAUCUUAGUUA,0.00588 ± 0.0027
2,UCCUGCUACAGCUUGAUAGUAUUUAGUUA,0.00658 ± 0.0031
3,UCCUCCUACCAGCUUGCAUAGUAUUUAGUUA,0.0186 ± 0.0056
4,UCCUGGAUCAGCUUGCAUCGUAUUUAGUUA,0.00918 ± 0.0028
5,UCCUGGAUGUCCUUGCCUAGUAUUUAGUUA,0.00345 ± 0.002
6,UCCUGCUUGAGCUUGCAUAGUAUUUAGUAA,0.00772 ± 0.0023
7,UCCUGGAUGAGCAUGCAUUGUAUUUAGUUA,0.00289 ± 0.0022
8,UCCUGCUACAGCUUGGAUAGUAUAUAGUUA,0.0128 ± 0.0037
9,UCCUGGUACAGCUAGCAUAGUAUUUAGUUA,0.0085 ± 0.0027
10,UCCUGCUAACAGCUUGCAUAGUAUUUAGUUA,0.0114 ± 0.0038
11,UCCUGCUACAGCUUGCUUUGUAUUUAGUUA,0.00538 ± 0.003
12,UCCUGGAUGAGCUAGCAUUGUAUUUAGUUA,0.00519 ± 0.0032
13,UCCUGGAACAGCUAGCAUAGUAUUUAGUUA,0.015 ± 0.0041
14,UCCUGGUAGUCCUUGCAUAGUAUUUAGUUA,0.00556 ± 0.0026
15,UCCUGCUACAGCUUGCAUACUAUUUAGUUA,0.00755 ± 0.0026
16,UCCUGGAUGAGCUAGCAUAGUUUUUAGUUA,0.00278 ± 0.0027
17,UCCUGGAUGAAGCUUGCAUAGUAUUUAGUUA,0.0366 ± 0.0082
18,UCCUCCUAAAGCUUGCAUAGUAUUUAGUUA,0.00604 ± 0.0023
19,UCCUGGAUGUGCUUGCAUAGUAUAUUAGUUA,0.0043 ± 0.0034
20,UCCUGCUACAGGUUGCAUAGUAAUUAGUUA,0.00595 ± 0.0019

row,Sequence,pre-steady-state target cleavage rate
1,UCCUCCUACAGCUUCAUAGUAUUUAGUUA,0.0399 ± 0.015
2,UCCUGGAUCAGCUUGCAUAGUAUAAAGUUA,0.00752 ± 0.0027
3,UCCUGGUACAGCUAGCAUAGUAUUAAGUUA,0.00476 ± 0.0024
4,UCCUGGAUGACCUUGGAUAGUAUUUAGUUA,0.00325 ± 0.0032
5,UCCUGGUACAGCUAGCAUAGUAUUUUGUUA,0.00396 ± 0.0023
6,UCCUGCAAGAGCUUGCAUAGUAUUUAGUUA,0.0267 ± 0.0065
7,UCCUGGUACAGCUUGCUUAGUAUAUAGUUA,0.0737 ± 0.025
8,UCCUGCUACAGCUUCAUAGUAUUUAGUUA,0.00994 ± 0.0031
9,UCCUGCUACAGGUUGCUUAGUAUUUAGUUA,0.0276 ± 0.0074
10,UCCUGGAUCAGCUUCGAUAGUAUUUAGUUA,0.00503 ± 0.0041
11,UCCUGGAUCAGCUAGGAUAGUAUUUAGUUA,0.00257 ± 0.002
12,UCCUGGAUCAGCUUGGAUAGUAUUUAGUAA,0.00463 ± 0.0023
13,UCCUGGUACAGCUCGCAUAGUAUUUAGUUA,0.00967 ± 0.0034
14,UCCUGGAUCAGCUGUGCAUAGUAUUUAGUUA,0.0791 ± 0.016
15,UCCUGGUACAGCUUGCAUAGUAUUUAUUUA,0.00732 ± 0.0063
16,UCCUCCUACAGCAAGCAUAGUAUUUAGUUA,0.0493 ± 0.018
17,UCCUGGUACAGCUUGACAUAGUAUUUAGUUA,0.0102 ± 0.003
18,UCCUGGUACAGCUUGCAUAGUAUUUAGUAUA,0.00633 ± 0.0024
19,UCCUGCUACAGCUUGCAUAGUACUUUAGUUA,0.00465 ± 0.0015
